RE007 growth inh – less growth of the S. pombe RE007 Vpr strain; S. pombe RE007 Vpr strain, BacTiter-Glo ATP luminescence, 24 h; 360,000 tested, 0.21% active; Potency, µM (highest dose often 92.2 µM), for inactives: at the top dose activity change, negative = less growth, actives largely listed as inhibitors; AID 651644; active means well fitted falling curve with a large enough effect; inconclusive means small, poorly fitted or top-dose-only effect; inactive means no such curve, though single readings can be large or run the other way; further: nearly all actives have a fitted effect of over 50% in size
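Fission yeast strain RE007, carrying one chromosomally integrated HIV-1 vpr copy, was seeded at OD 0.01 in PMG+AL medium with 23 nL pinned compound. After 24 h at 30 °C and 99% humidity, viability was read by BacTiter-Glo luminescence.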
Tb PYK inh – inhibitors of Trypanosoma brucei pyruvate kinase. Potency, µM (doses to about 76.8 µM), for the others: at the top dose activity, negative = inhibition, hits mostly inhibitors. 410,000 tested, 0.12% active. TbPYK enzyme, Kinase-Glo Plus ATP luminescence, 45 min. Q57TT1; further: nearly all actives have a fitted effect of over 50% in size
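In this concentration-response screen, enzyme-free wells defined baseline while DMSO plates tracked drift. Each reaction combined TbPYK, substrate, compound and 130 uM ADP for 45 min at room temperature. Kinase-Glo Plus luminescence gave the signal.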
Sm TGR inh – S. mansoni TGR enzyme inhibition; purified TGR, DTNB reduction, TNB absorbance 405 nm; 360,000 tested, 3% active; Potency, µM (highest dose often 114 µM), without a hit: top-dose activity change, negative = inhibition, usual class: inhibitors; Q962Y6; AID 485364; further: nearly all actives have a fitted effect of over 60% in size
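First, TGR (20 nM dispensed) and NADPH were mixed with compound. Second, a 15 min room-temperature incubation followed. Third, further NADPH and then DTNB were added to start the reaction. Finally, TNB absorbance was monitored kinetically.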
FMDV antiviral – foot and mouth disease virus antiviral activity; FMDV antiviral cell-based qHTS; Potency, µM (highest dose often 57.9 µM), inactives show top-dose activity change, negative = inhibition, usual class: inhibitors; 410,000 tested, 1.2% active; AID 1159524; calls by dose curve; tested in HEK293T cells; further: read-out not given here; nearly all actives have a fitted effect of over 45% in size
Starred values were filed as active, the others as inactive; ? = inconclusive; . = not tested or not shown; [ ] = remark or other dose. This is a sample that favours compounds with a hit; in the whole collection about 3.7% have one here. Unless noted, the call rests on the fitted dose curve; in most records, active means well fitted curve in the direction sought with a large enough effect; inconclusive means small, poorly fitted or top-dose-only effect, or another doubt; inactive means no such curve, though single readings can be large; an effect the other way counts as inactive or inconclusive. On the % scale 0 is the no-effect control and ±100 the full control effect; potency means the concentration at half of the fitted maximal effect.

SMILES | RE007 growth inh | Tb PYK inh | Sm TGR inh | FMDV antiviral
Cc1ccc(/C=C/C(=O)c2ccccc(=O)c2O)c(C)c1 | ? | 4% | 14µM* | ?
CC(C)c1nn2c(=O)cc(COC(=O)C3CCCCC3)nc2s1 | . | -5% | 3% | 24%
CCOc1ccccc1NC(=O)Cn1cnc2c1c(=O)n(C)c(=O)n2C | . | -7% | 3% | -15%
CC1CCc2c(sc3nc(C(C)(C)C)nc(N4CCN(C(=O)CCl)CC4)c23)C1 (centres undefined) | -14% | -6% | 3% | 20µM*
Cc1cc(C(=O)COC(=O)C2COc3ccccc3O2)c(C)n1CC1CCCO1 (centres undefined) | 3% | -8% | -6% | 8%
CN(C)CCCn1c(=O)n(Cc2ccco2)c(=O)c2c3c(sc21)CCCCC3 | 4% | ? | 35µM* | -23%
Cc1cc(Cl)c(S(=O)(=O)N2CCN(c3ccccn3)CC2)cc1OCC(=O)NC1CCCCC1 | -16% | 0% | 8% | 22µM*
CCOc1ccc(CCN2C(=S)N([C@@H](Cc3ccc(O)cc3)CN3CCC[C@@H]3CN3C(=S)NC[C@@H]3Cc3ccc(O)cc3)C[C@@H]2Cc2ccc(O)cc2)cc1 | 6% | 4% | . | -1%
CCOc1ccc(Nc2nc(N)nc(CN3CCN(c4ccccc4F)CC3)n2)cc1 | 5% | 0% | -3% | ?
CC1(C)C(=O)Nc2ccccc2N1C(=O)CSc1nc(-c2ccccc2)cs1 | 4% | -15% | -7% | 16µM*
Cc1ccc(NC2=C/C(=N/S(=O)(=O)c3cccs3)c3ccccc3C2=O)cc1 | -19% | -15% | -19% | 7.9µM*
S=c1[nH]nc(-c2ccc3ccccc3n2)n1-c1ccc2ncccc2c1 | 7% | 4µM* | -8% | -22%
CC(C(Sc1ccccc1N)c1ccccc1)[N+](=O)[O-] (centres undefined) | -29% | 25µM* | 0% | ?
CCc1ccc(N2C(=O)CSC23C(=O)N(Cc2cccc(OC)c2)c2ccccc23)cc1 (centres undefined) | . | 6% | 10% | -19%
O=C(Nc1cccnc1)c1ccc(-c2ccc(Cl)cc2)o1 | 3% | 2% | 32µM* | 7%
CCOC(=O)c1c(-c2ccc(C)o2)csc1NC(=O)CN1CCOCC1 | -24% | -1% | 22µM* | 0%
COc1ccccc1-c1cncnc1NCCN1CCOCC1 | . | . | . | 2%
O=C(O)c1cccc(-n2cccc2/C=C\[N+](=O)[O-])c1 | 8% | -18% | ? | -6%
COc1cc(/C=C/c2nc(C#N)c(NC(C)c3ccccc3)o2)cc(OC)c1OC (centres undefined) | . | -2% | -5% | -14%
CCCOC(=O)c1c(NC(=O)c2nc3ncccn3n2)sc(C(=O)OCC)c1C | . | -1% | 20% | -5%
Cn1c(/C=C/c2ccc(Cl)cc2)c([N+](=O)[O-])c(=O)n(C)c1=O | -4% | -2% | 0% | 18µM*
O=C(NCCc1ccccn1)c1cccc(S(=O)(=O)N2CCCCCC2)c1 | 11% | -3% | -2% | 19%
CC(C)C(NC(=O)c1ccoc1)c1nnc2n1CCN(Cc1ccc3c(c1)Cc1ccccc1-3)CC2 (centres undefined) | . | . | . | -12%
CC1CCN(S(=O)(=O)c2ccc3nc(NCc4ccccc4)ccc3c2)CC1 | . | 3% | -4% | 11%
Cc1nc(SCc2nc3ccccc3[nH]2)c2oc3ccc(Br)cc3c2n1 | . | 0% | . | 35µM*
SMILES | RE007 growth inh | Tb PYK inh | Sm TGR inh | FMDV antiviral
CCCS(=O)(=O)c1nc(S(=O)(=O)c2ccc(C)cc2)c(NCc2ccco2)s1 | -17% | -5% | 18µM* | 11%
COc1ccc(N(C(=O)Cc2cccs2)C(C(=O)NC2CCCC2)c2ccncc2)cc1OC (centres undefined) | 5% | 0% | -3% | -7%
CCCn1c(CCC(=O)O)ccc1-c1ccc(OC)cc1 | 3% | 0% | 40µM* | .
CCCn1c(CN(C)Cc2ccccc2)nc2c1c(=O)n(C)c(=O)n2C | 3% | -5% | -7% | 7.9µM*
COc1ccc(C(C)=O)cc1COC(=O)Cc1n[nH]c(=O)c2ccccc12 | 1% | -8% | 18µM* | -3%
CC(C)CNC(=O)c1cccc(NC(=O)c2ccc(Cl)c([N+](=O)[O-])c2)c1 | -8% | 0% | -17% | 28µM*
CC(=O)N1c2ccccc2[C@@H](C)[C@@H]1C | -9% | -9% | -2% | -11%
Cc1ccc(NCCC(=O)c2cccc([N+](=O)[O-])c2)cc1 | 5.6µM* | -15% | 0.4µM* | 29%
O=C(O)CN1C(=O)/C(=C/c2ccc(SCc3ccccc3)o2)SC1=S | 5% | -14% | 10µM* | -19%
CCN(CC)C(=O)c1ccc2c(c1)C1C(Cl)C(Sc3ccccc3[N+](=O)[O-])CC1C(C(=O)O)N2 (centres undefined) | -2% | -26% | 3.2µM* | -28%
CCNC(=O)C1(C)CCCN(C(=O)c2nc3ccccc3s2)C1 (centres undefined) | 4% | -3% | . | -2%
COc1ccc(C(C)=O)cc1COC(=O)c1cccc(N(C)C)c1 | 19% | -2% | -22% | -7%
CC(C)(C)c1ccc(/C=N/Nc2ccc(C(=O)O)cc2)cc1 | ? | -2% | -1% | 7.1µM*
CC(=O)[C@@]1(O)CC[C@H]2[C@@H]3C=C(Cl)C4=CC(=O)CC[C@]4(C)[C@H]3CC[C@@]21C | . | 2% | . | .
COC(=O)C1CCN(Cc2ccc3c(c2)CN(C(=O)C2CCCN(c4ccccn4)C2)CCO3)CC1 (centres undefined) | . | . | . | -15%
CC(=O)c1sc(N/N=C2\CC3CC2C(C)C3(C)C)nc1C (centres undefined) | 6% | -19% | 1.6µM* | 20%
CNCc1ccccc1Sc1cc(O)ccc1O | 45% | ? | 3.5µM* | -11%
CC1CCN(C(=O)Cn2cc(SCC(=O)Nc3ccccc3C(F)(F)F)c3ccccc32)CC1 | . | 1% | -13% | ?
COc1ccc(-n2ncc(C(=O)NCCCN3CCCCC3)c2C2CCN(C(=O)OC(C)(C)C)CC2)cc1 | . | 0%[15.4 µM] | 4% | -1%
N=C(N)SCc1ccc(O)c([N+](=O)[O-])c1 | -11% | -13% | 45µM* | -27%
COc1cc(C=NN2CCCCC2)cc(OC)c1OC | -17% | 1% | . | -23%
O=C(NCc1ccco1)c1ccc(C(=O)NCc2ccco2)s1 | 5% | ? | ? | 2%
CCOC(=O)c1ccc(N2CSC3=C(C#N)C(c4cccs4)CC(=O)N3C2)cc1 (centres undefined) | -18% | ? | 0% | -20%
COc1cc(=O)n2c(c1C(=O)NC(C)c1ccco1)CCN(C(=O)c1ccc(F)cc1Cl)CC2 (centres undefined) | . | . | . | 22%
CC1(C)O[C@H]2[C@@H](O1)[C@@H](C(=O)Nc1cc(F)ccc1F)O[C@@H]1OC(C)(C)O[C@@H]12 | . | 2% | -4% | 19%
SMILES | RE007 growth inh | Tb PYK inh | Sm TGR inh | FMDV antiviral
CC1(C)Cc2c(sc3[nH]c(=S)n(Cc4ccco4)c(=O)c23)CO1 | -4% | -29% | -24% | .
Nc1cccc([N+](=O)[O-])c1 | 6% | 3% | -2% | 0%
NCc1oc(-c2ccccc2)cc1C(=O)O | 0% | 7% | 45µM* | 45%
O=c1n(Cc2ccc(Cl)cc2)c2ccccc2c2nc(-c3ccccc3)nn12 | . | 5% | -7% | -12%
O=C(C1=C[C@@H](c2csc3ccccc23)C[C@@H](OCCCCO)O1)N1CCN(Cc2ccc3c(c2)OCO3)CC1 | 2% | -1% | -10% | -25%
Cc1ccc(N2CSC3=C(C#N)C(c4cccs4)CC(=O)N3C2)cc1 (centres undefined) | -2% | ? | -22% | 16%
